Assay outcomes deposited in PubChem BioAssay by National Center for Advancing Translational Sciences (NCATS).
In the library only some 17% were active in any assay of this set; here they are far more common.
TDP1 block: qHTS Assay for Inhibitors of Tyrosyl-DNA Phosphodiesterase (TDP1); Tyrosyl-DNA phosphodiesterase 1 (Homo sapiens), Q9NUW8; recombinant TDP1, AlphaScreen DNA substrate cleavage; Potency, µM (top dose mostly 130 µM), for the others: top-dose activity change, negative = inhibition, usual class: inhibitors; hit rate 0.28% among 350,000; AID 485290, 2010; note: % is set by controls: 0 for no effect and ±100 for the full control effect; nearly all actives have a fitted effect of over 40% in size
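Here, a 5' biotin and 3' phosphotyrosine-FITC DNA oligonucleotide reports Tdp1 activity: intact substrate bridges AlphaScreen beads, while cleavage leaves a 3' phosphate and drops signal. All incubations at room temperature.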
DT40 TDP1 CPT: qHTS for Inhibitors of human tyrosyl-DNA phosphodiesterase 1 (TDP1): qHTS in cells in presence of CPT | chicken DT40 Tdp1-/-;hTDP1 cells + 20 nM CPT, ATP luminescence, 48 h | Potency, µM (doses to about 46.2 µM), for inactives: at the top dose activity change, negative = growth inhibition, most hits filed as inhibitors | hit rate 12% among 420,000 | AID 686979, 2013; note: % is set by controls: 0 for no effect and ±100 for the full control effect; nearly all actives have a fitted effect of over 55% in size
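Cell growth measured by CellTiter-Glo luminescence after a minimum 48 h, 37 C compound exposure with 20 nM CPT in Tdp1-knockout DT40 cells stably expressing hTDP1, seeded 400/well; qHTS titration format.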
ClpP mod: qHTS Assay for Activators of ClpP | Potency, µM (series often up to 57.5 µM), for inactives: top-dose activity change, negative = active | ATP-dependent Clp protease proteolytic subunit (Bacillus subtilis (strain 168)), P80244 | hit rate 1.9% among 340,000 | purified B. subtilis ClpP, FRET peptide cleavage, 20 min | AID 651965, 2013; active = well fitted falling curve with a large enough effect; inconclusive = small, poorly fitted or top-dose-only effect; inactive = no such curve, though single readings can be large or run the other way; note: the source files actives as falling curves though it sought activators and does not explain the sign; nearly all actives have a fitted effect of over 65% in size
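FRET quenching reversal measured ClpP activation: 10 microg/mL B. subtilis ClpP at pH 8 with the FRET-FV decapeptide, read at 430 nm after 320 nm excitation. The 20-min minus 0-min signal was scaled between DMSO/no-enzyme wells and ADEP (5.8 microM final).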
DT40 TDP1 no CPT: qHTS for Inhibitors of human tyrosyl-DNA phosphodiesterase 1 (TDP1): qHTS in cells in absence of CPT. hit rate 15% among 420,000. Potency, µM (doses to about 46.2 µM), for inactives: at the top dose activity change, negative = growth inhibition, actives largely listed as inhibitors. DT40 Tdp1-/- hTDP1 cells, no CPT, ATP luminescence, 48 h; note: % is set by controls: 0 for no effect and ±100 for the full control effect; nearly all actives have a fitted effect of over 55% in size
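DT40 Tdp1-/-;hTDP1 cells, no CPT (DMSO vehicle only), 400 cells/well; compounds pin-transferred; ≥48 hr, 37 °C; CellTiter-Glo 30 min RT dark, luminescence read.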
Starred values were filed as active, the others as inactive; [ ] = dose if it differs, or a comment. Unless noted, calls come from the whole dose curve; as a rule, active = well fitted curve in the direction sought with a large enough effect; inconclusive = small, poorly fitted or top-dose-only effect, or another doubt; inactive = no such curve, though single readings can be large; an effect the other way counts as inactive or inconclusive. Potency is the fitted concentration of half-maximal effect.

`Cc1ccc2cc(C#N)c(NCCNC(=O)C3CC3)nc2c1C` gave TDP1 block 0.0%, DT40 TDP1 CPT 14.6µM*, ClpP mod 35.5µM* and DT40 TDP1 no CPT 7.31µM*.
For NC(COCc1ccccc1)c1csc(Nc2nncc3ccccc23)n1 (stereo unspecified) the results were DT40 TDP1 CPT inconclusive, ClpP mod -12.0% and DT40 TDP1 no CPT 20.6µM*.
For COc1cc(-c2ccc3cc(OC)c(OC)c(OC)c3c2)cc(OC)c1OC the results were DT40 TDP1 CPT 20.6µM*, ClpP mod 4.4% and DT40 TDP1 no CPT inconclusive.
`CCN(CCN(C)C)C(=O)c1ccc2c(c1NCCO)C(=O)c1ccccc1C2=O` gave TDP1 block 9.9%, DT40 TDP1 CPT inconclusive and DT40 TDP1 no CPT 23.1µM*.
For COc1ccc(C2Nc3ccccc3C(=O)N2Cc2ccccc2)cc1COc1ccccc1F (stereo unspecified) the results were TDP1 block 0.4%, DT40 TDP1 CPT inconclusive, ClpP mod 4.5% and DT40 TDP1 no CPT 14.1µM*.
Screening CSc1[nH]c(=O)c(C(=O)O)cc1C#N returned TDP1 block 0.0%, DT40 TDP1 CPT -6.4%, ClpP mod 39.8µM* and DT40 TDP1 no CPT -15.1%.
For O=C(COC(=O)/C=C/c1ccccc1[N+](=O)[O-])NNC(=O)c1ccc(F)cc1 the results were TDP1 block 3.6%[0.505 µM], DT40 TDP1 CPT -3.0%, ClpP mod -1.8% and DT40 TDP1 no CPT -1.0%.
Screening Cn1c(C(=O)NC2CCCCCC2)cc2c(=O)n(C)c3ccccc3c21 returned TDP1 block -2.9%, DT40 TDP1 CPT 14.6µM*, ClpP mod 3.4% and DT40 TDP1 no CPT 16.4µM*.
CC(C)CSc1nnc2c3ccccc3n(C)c2n1 was read as DT40 TDP1 CPT -10.4%, ClpP mod -1.4% and DT40 TDP1 no CPT inconclusive.
`COc1cc(-c2c(NC(=O)c3ccco3)oc3ccccc3c2=O)cc(OC)c1OC` gave TDP1 block 4.1%, DT40 TDP1 CPT 4.9%, ClpP mod -1.9% and DT40 TDP1 no CPT 22.2%.
O=C(CCS(=O)(=O)c1ccccc1)Nc1nc(-c2cccs2)cs1 was read as TDP1 block 2.6%, DT40 TDP1 CPT inconclusive, ClpP mod 0.1% and DT40 TDP1 no CPT 20.6µM*.
COc1ccc(C)cc1-n1nnnc1SCc1cn2ccsc2n1 was read as TDP1 block 4.0%, DT40 TDP1 CPT inconclusive, ClpP mod 0.6% and DT40 TDP1 no CPT inconclusive.
Cc1cc(/C=c2\sc3nc4ccccc4n3c2=O)c(C)n1-c1ccc(C(=O)O)cc1 was read as DT40 TDP1 CPT 13µM* and DT40 TDP1 no CPT 13µM*.
Screening O=S(=O)(c1ccc2c(c1)OCCO2)N1CCN(S(=O)(=O)c2ccc(F)cc2F)CC1 returned TDP1 block -19.6%.
Screening Cc1ccc(S(=O)(=O)CCNC(=O)Cc2ccccc2)cc1 returned TDP1 block 5.5%, DT40 TDP1 CPT 20.6µM* and DT40 TDP1 no CPT inconclusive.
For COc1cccc2c1SCc1ccccc1C2CC(N)=O (stereo unspecified) the results were DT40 TDP1 CPT 0.2% and DT40 TDP1 no CPT -4.7%.
O=[N+]([O-])c1cc(Cl)c(Cl)c(Cl)c1Cl was read as TDP1 block 3.5%, DT40 TDP1 CPT -16.8%, ClpP mod -1.9% and DT40 TDP1 no CPT inconclusive.
Screening Cc1nn(C(C)C(=O)c2cccc(Cl)c2)c(C)c1[N+](=O)[O-] (stereo unspecified) returned TDP1 block -2.7%, DT40 TDP1 CPT 12.5% and DT40 TDP1 no CPT -1.6%.
For CCN1CCOC(=O)C1CC(=O)Nc1ccccc1C(F)(F)F (stereo unspecified) the results were TDP1 block -8.4%, DT40 TDP1 CPT 3.26µM*, ClpP mod 2.2% and DT40 TDP1 no CPT 3.66µM*.
`CCOC(=O)C1(Cc2ccccc2)CCN(Cc2ccc(C)s2)CC1` gave TDP1 block 3.5%, DT40 TDP1 CPT inconclusive and DT40 TDP1 no CPT 23.1µM*.
